# Screening results: PubChem, several laboratories
# This is a sample that favours compounds with a hit; in the whole collection about 1.3% have one here.
# cytoskel mod: modifiers of cytoskeleton assembly. 91,000 compounds, 0.18% hits. AID 836. HUVEC TNFa F-actin phalloidin imaging, high content. inhibition, % at 2 µM;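 active = inhibition above the batch mean plus 3 SD and confirmed as a hit by visual image inspection, cut at about 30% in these data, passing the limit was not always enough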
# S1P2 ag: activates the human S1P2 receptor. O95136. S1P2-expressing cell line, agonist reporter read-out. activation, % at 4.5 µM. 97,000 compounds, 0.46% hits; in the data active = activation above about 16%;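 also: 0% = vehicle low control and 100% = maximal reference agonist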
# S1P2 blocker: antagonists of human S1P2 receptor; O95136; 97,000 compounds, 0.21% hits; cell-based S1P2 antagonist assay, inhibition at 5 uM; inhibition, % at 5 µM; in the data active = inhibition above about 45%;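 also: CRE beta-lactamase reporter cells expressing human S1P2 stimulated with S1P; 0% = agonist at EC80 alone and 100% = agonist plus reference antagonist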
# GALR2 ag: activates the human galanin receptor 2 | O43603 | AID 803 | activation, % (test concentration not listed) | GALR2-expressing cells, agonist activation read-out | 140,000 compounds, 0.48% hits; in the data active = activation above about 5%, passing the limit was not always enough;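 also: 0% = vehicle buffer wells and 100% = reference agonist at full effect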
# Target sequence (O43603 whole entry, looked up): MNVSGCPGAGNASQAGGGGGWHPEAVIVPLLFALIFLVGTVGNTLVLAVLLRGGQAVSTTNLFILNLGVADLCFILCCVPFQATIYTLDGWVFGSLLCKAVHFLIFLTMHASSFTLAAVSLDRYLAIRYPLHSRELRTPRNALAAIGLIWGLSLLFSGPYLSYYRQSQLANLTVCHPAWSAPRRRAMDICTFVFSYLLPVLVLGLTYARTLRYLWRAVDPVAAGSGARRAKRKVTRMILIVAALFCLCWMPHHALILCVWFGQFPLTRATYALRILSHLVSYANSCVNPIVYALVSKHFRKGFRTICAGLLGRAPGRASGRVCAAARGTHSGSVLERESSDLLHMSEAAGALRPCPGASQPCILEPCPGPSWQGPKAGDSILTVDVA
# GALR2 blocker: blocks the human galanin receptor 2; inhibition, % at 4 µM; 140,000 compounds, 0.39% hits; AID 828; GALR2-expressing cells, antagonist mode; in the data active = inhibition above about 27%;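 also: cells stimulated with galanin 1-16 at roughly its EC80; 0% = agonist challenge control and 100% = basal control without agonist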
# Numbers without * were called inactive; . = no result shown.
SMILES,cytoskel mod,S1P2 ag,S1P2 blocker,GALR2 ag,GALR2 blocker
CCN(CC)S(=O)(=O)c1ccc(O)c(NS(=O)(=O)c2ccccc2F)c1,.,.,.,-1.3,12.8
CC(C)c1c(C#N)c(N)nc(SCC(=O)c2cc3ccccc3oc2=O)c1C#N,.,.,.,1.5,1.7
Cc1ccc(-c2cc(C(F)(F)F)c(C#N)c(SCCC#N)n2)o1,25.5,17.3*,-26.6,7.0,-6.9
Brc1ccc2[nH]c3c(N4CCc5ccccc5C4)ncnc3c2c1,11.6,2.8,33.0,-1.7,14.4
O=C1c2oc3ccccc3c(=O)c2C(c2cccc(F)c2)N1CCCO (stereo unspecified),67.4*,-0.1,9.7,0.5,-4.3
O=C(O)/C(=C/c1ccco1)NC(=O)c1ccccc1,.,.,.,0.1,0.8
COc1ccc(C(=S)N2CCOCC2)cc1OS(=O)(=O)c1ccccc1[N+](=O)[O-],.,.,.,-0.7,6.6
O=C(COc1ccc(Cl)cc1Br)NNC(=O)C(=O)N1CCCCC1,29.1,-4.9,-11.7,21.1*,3.2
O=C(/C=C/c1ccccc1)N1CCN(CCN2C(=O)c3cccc4cccc(c34)C2=O)CC1,.,.,.,0.6,4.1
CCN(CC)c1nc(C#N)cc(-c2ccc(OC)cc2)n1,-26.2,19.2*,-21.7,0.8,-9.0
CCOCCCn1c(=N)c(C(=O)NCc2ccc3c(c2)OCO3)cc2c(=O)n3ccccc3nc21,59.3,0.2,-18.2,1.2,-7.3
COc1ccccc1NC(=O)CC(NC1CCCCC1)C(=O)O (stereo unspecified),.,.,.,-3.0,14.7
CCN1CCN(Cc2cc(=O)oc3cc(C)cc(C)c23)CC1,-21.2,-4.1,-5.5,-0.1,3.6
O=C(NCC1CCCO1)C(c1cccs1)N(C(=O)c1ccc(CN2CCOCC2)o1)c1ccc(Cl)cc1 (stereo unspecified),.,.,.,-2.0,4.3
COc1ccc(CCNc2oc(COc3ccccc3F)nc2C#N)cc1,61.9*,-6.9,3.7,-0.9,-0.5
CCCn1c(C)cc(C(=O)COC(=O)CN=C2NS(=O)(=O)c3ccccc32)c1C,.,.,.,-1.5,-1.1
CCOC(=O)C1(O)CC(C)=NN1C(=O)c1cccc(Cl)c1 (stereo unspecified),.,.,.,0.0,15.3
CC(=O)N1CCN(C(=S)NC(=O)c2ccc(S(=O)(=O)N3CCOCC3)cc2)CC1,.,.,.,-3.1,4.5
O=C(COc1ccc(Cl)cc1Cl)NC(=O)N1CCCCC1,3.4,-2.1,-10.8,-2.4,-7.1
Cc1cc[n+](-c2nc([O-])n(-c3ccccc3)c2C=O)cc1,11.5,-4.0,1.1,-3.2,-5.2
CC(=O)Oc1ccc2c(C)cc(=O)oc2c1,1.5,-2.5,-14.3,1.7,2.5
O=C(Nc1nc2ccccc2s1)c1cc2c(s1)-c1ccccc1OC2,6.7,39.6*,-45.2,3.0,-3.6
CCOc1cc2c(C#N)c(N3CCNCC3)nc(N)c2c(N)n1,7.5,19.8*,-57.2,-2.6,3.1
COc1ccc(NC(=O)NC23CC4(C)CC(C)(CC(C)(C4)C2)C3)cc1,.,.,.,-1.5,8.4
COc1ccc(N=C2S/C(=C\c3ccc(N4CCOCC4)o3)C(=O)N2CCc2c[nH]c3ccccc23)cc1,-6.9,-4.2,47.7*,1.5,15.3
SMILES,cytoskel mod,S1P2 ag,S1P2 blocker,GALR2 ag,GALR2 blocker
CC(=O)C1=C(O)C(=O)N(CC#N)C1c1cccs1 (stereo unspecified),0.2,36.5*,15.1,-1.3,-3.5
COc1cc(-c2nnc(COC(=O)c3cc(C)nc4ccc(C)cc34)o2)cc(OC)c1OC,-24.1,27.4*,-37.2,0.5,-24.5
Cc1ccc(NS(=O)(=O)c2cc(C(=O)NCCSC3CCCCC3)ccc2C)cc1,47.9*,-7.9,13.1,-1.9,-8.6
CNC(=O)c1ccccc1NC(=O)c1ccco1,33.7*,-3.7,-10.2,-2.1,-2.7
CCOC(=O)Cc1c(C)c2ccc(N(CC)CC)cc2oc1=O,-14.1,20.3*,-6.4,18.9*,-4.0
CCN(CCC(=O)Nc1cc([N+](=O)[O-])ccc1OC)Cc1ccccc1,.,.,.,-0.3,3.4
COC(=O)c1c(N)n(CCCN2CCOCC2)c2nc3ccccc3nc12,-1.3,-2.8,14.2,-0.8,7.4
Cc1nc(-c2cccnc2)sc1C(=O)Nc1cccc(C(F)(F)F)c1,52.3*,-3.5,8.7,-1.9,7.6
C=CCSc1nc2ccccc2n1C(=O)/C=C/c1cc(OC)c(OC)c(OC)c1,22.6,-6.0,54.1*,1.4,6.8
C=CCNC(=O)C1CC(=O)N(c2ccc(OCC(=O)Nc3cccc(OC)c3)cc2)C1 (stereo unspecified),51.5*,-1.3,-9.0,2.2,1.4
C=CCn1c(=N)c(C(=O)NCCCOC)cc2c(=O)n3cc(C)ccc3nc21,13.3,18.9*,-38.1,16.5*,-14.0
